From PubChem BioAssay (NCI)
About 83,000 compounds went through this panel and 20% of them were active in at least one assay; those are over-represented in the sample as a whole.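 Plates (96-well) were seeded with cells, treated with compound at one concentration, and incubated for 48 hours before percent growth was determined.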 Activity calls are given as the source filed them. Rule for the calls: active = growth percent below 10; inactive = the rest.

Tests used:
Assay in all cases: NCI-60 one-dose screen, 48 h (100 = growth as untreated, 0 = no growth, -100 = all killed)
Conditions in all cases: 10 µM unless noted
SK-MEL-2 melanoma = system: SK-MEL-2 melanoma
EKVX NSCLC = system: EKVX NSCLC
SN12C renal = system: SN12C renal
UO-31 renal = system: UO-31 renal
TK-10 renal = system: TK-10 renal
ACHN renal = system: ACHN renal
CAKI-1 renal = system: CAKI-1 renal
A498 renal = system: A498 renal
CCRF-CEM leukemia = system: CCRF-CEM leukemia
MOLT-4 leukemia = system: MOLT-4 leukemia
SR leukemia = system: SR leukemia
RPMI-8226 leukemia = system: RPMI-8226 leukemia
OVCAR-8 ovarian = system: OVCAR-8 ovarian
OVCAR-5 ovarian = system: OVCAR-5 ovarian
OVCAR-4 ovarian = system: OVCAR-4 ovarian
SK-OV-3 ovarian = system: SK-OV-3 ovarian
IGROV1 ovarian = system: IGROV1 ovarian
HS 578T breast = system: HS 578T breast
NCI/ADR-RES ovarian = system: NCI/ADR-RES ovarian
OVCAR-3 ovarian = system: OVCAR-3 ovarian

Measured: growth

COc1cc2oc(-c3cccc(C(=O)N[C@@H](CC(C)C)C(=O)OC(C)(C)C)c3)cc(=O)c2c(OC)c1OC
inactive: SK-MEL-2 melanoma 81.6% | EKVX NSCLC 89.7% | SN12C renal 57% | UO-31 renal 39.6% | TK-10 renal 95% | ACHN renal 69.7% | CAKI-1 renal 53.6% | A498 renal 96.7% | CCRF-CEM leukemia 40.2% | MOLT-4 leukemia 62.1% | SR leukemia 42.1% | RPMI-8226 leukemia 37.4% | OVCAR-8 ovarian 49.3% | OVCAR-5 ovarian 93% | OVCAR-4 ovarian 69.6% | SK-OV-3 ovarian 111% | IGROV1 ovarian 71.5% | HS 578T breast 56.9% | NCI/ADR-RES ovarian 49%

C#CCn1cccc1CNc1ccc(OC)cc1
active: SK-MEL-2 melanoma -14.1% | EKVX NSCLC -83% | SN12C renal -84.3% | UO-31 renal -95.4% | TK-10 renal -77.7% | ACHN renal -95% | CAKI-1 renal -87.6% | CCRF-CEM leukemia -43.6% | MOLT-4 leukemia -29.5% | SR leukemia -36.1% | RPMI-8226 leukemia -58.8% | OVCAR-8 ovarian -28% | OVCAR-5 ovarian -89.5% | OVCAR-4 ovarian -63.8% | SK-OV-3 ovarian -63.5% | IGROV1 ovarian -68.5% | HS 578T breast -40%
inactive: A498 renal 53.8%

Cc1occc1-c1nc2s/c(=C/c3ccc(-c4cc(C(F)(F)F)ccc4Cl)o3)c(=O)n2n1
inactive: SK-MEL-2 melanoma 109% | EKVX NSCLC 100% | SN12C renal 98.4% | UO-31 renal 87.4% | TK-10 renal 114% | ACHN renal 102% | CAKI-1 renal 89.2% | A498 renal 105% | CCRF-CEM leukemia 117% | MOLT-4 leukemia 113% | SR leukemia 101% | RPMI-8226 leukemia 99.5% | OVCAR-8 ovarian 103% | OVCAR-5 ovarian 105% | OVCAR-4 ovarian 102% | SK-OV-3 ovarian 110% | IGROV1 ovarian 103% | NCI/ADR-RES ovarian 109%

Cc1[nH]c(C(=O)Nc2ccccc2OCc2cccc(C(=O)N3CCC[C@@H](N)C3)c2)c(Cl)c1Cl
inactive: A498 renal 56.2%
active: SK-MEL-2 melanoma -74.1% | EKVX NSCLC -93.4% | SN12C renal -79.4% | UO-31 renal -89.5% | TK-10 renal -90.2% | ACHN renal -96.4% | CAKI-1 renal -92.8% | CCRF-CEM leukemia -26.6% | MOLT-4 leukemia -55.2% | SR leukemia -46.2% | RPMI-8226 leukemia -38.5% | OVCAR-8 ovarian -45.2% | OVCAR-5 ovarian -87.3% | OVCAR-4 ovarian -77.4% | SK-OV-3 ovarian -59.3% | IGROV1 ovarian -73.5% | OVCAR-3 ovarian -87.4% | NCI/ADR-RES ovarian -68.8%

COc1ccc(C(=O)CSc2nc3c(c(Nc4ccc(S(N)(=O)=O)cc4)n2)CCCC3)cc1
inactive: SK-MEL-2 melanoma 104% | EKVX NSCLC 96.7% | SN12C renal 89.9% | UO-31 renal 81.1% | TK-10 renal 120% | ACHN renal 89.9% | CAKI-1 renal 70.9% | A498 renal 86.5% | CCRF-CEM leukemia 83.1% | MOLT-4 leukemia 75.7% | SR leukemia 69.6% | RPMI-8226 leukemia 83.6% | OVCAR-8 ovarian 92.3% | OVCAR-5 ovarian 123% | OVCAR-4 ovarian 87.8% | SK-OV-3 ovarian 120% | IGROV1 ovarian 112% | HS 578T breast 110% | NCI/ADR-RES ovarian 103%

COc1cccc2c1CN(C(=O)c1ccc(O)c(C(=O)N3Cc4ccc(OCCC[P+](c5ccccc5)(c5ccccc5)c5ccccc5)cc4C3)c1)C2
inactive: SK-MEL-2 melanoma 61.5% | EKVX NSCLC 52.4% | SN12C renal 90.4% | UO-31 renal 77.3% | TK-10 renal 116% | ACHN renal 96.6% | CAKI-1 renal 82.3% | A498 renal 107% | CCRF-CEM leukemia 71.1% | MOLT-4 leukemia 93.6% | SR leukemia 35.3% | RPMI-8226 leukemia 26.2% | OVCAR-8 ovarian 79.5% | OVCAR-5 ovarian 123% | OVCAR-4 ovarian 84% | SK-OV-3 ovarian 112% | IGROV1 ovarian 43.9% | HS 578T breast 49.5% | NCI/ADR-RES ovarian 103%

CCNC(=O)N1CCc2cc(OC)c(OCCc3ccc(OC)c(N)c3)cc2C1c1cc(C)c(C)cc1C (stereo not given)
inactive: SK-MEL-2 melanoma 33.2% | EKVX NSCLC 58.3% | SN12C renal 39.4% | UO-31 renal 38.4% | TK-10 renal 68% | ACHN renal 32.5% | CAKI-1 renal 30.1% | A498 renal 20% | CCRF-CEM leukemia 46.7% | MOLT-4 leukemia 32.3% | SR leukemia 15.1% | RPMI-8226 leukemia 32.4% | OVCAR-8 ovarian 39% | OVCAR-5 ovarian 51.7% | OVCAR-4 ovarian 62.6% | SK-OV-3 ovarian 61.4% | IGROV1 ovarian 31.9% | HS 578T breast 36.1% | NCI/ADR-RES ovarian 20.8%

CC[C@H](CO)Nc1ccc2ncc(C#Cc3cncc(C(=O)Nc4ccc(CN5CCN(C)CC5)c(C(F)(F)F)c4)c3)n2n1
inactive: NCI/ADR-RES ovarian 54.3%
active: SK-MEL-2 melanoma -97.7% | EKVX NSCLC -64.3% | SN12C renal -65.1% | UO-31 renal -83.3% | TK-10 renal -57% | ACHN renal -98.6% | CAKI-1 renal -79.7% | A498 renal -99.4% | CCRF-CEM leukemia 1.55% | MOLT-4 leukemia -3.11% | SR leukemia -42.9% | RPMI-8226 leukemia -44.8% | OVCAR-8 ovarian -58.1% | OVCAR-5 ovarian -38.1% | OVCAR-4 ovarian -47.7% | SK-OV-3 ovarian -45.6% | IGROV1 ovarian -33.1% | HS 578T breast -43.9%
